Compounds without any hit were thinned out: in the full panel of roughly 83,000, 20% have a hit.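 Interpretation: 100, growth as untreated; towards 0, rising growth inhibition; 0, no net growth; 0 to -100, cell death. Compounds scoring below 10 were considered active.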 Unmarked numbers belong to inactive results. The source made the active and inactive calls.
What was measured:
Assay in all cases: NCI-60 one-dose screen, 48 h (100 = growth as untreated, 0 = no growth, -100 = all killed)
Conditions in all cases: 10 µM unless noted
NCI-H23 lung = system: NCI-H23 lung
NCI-H226 lung = system: NCI-H226 lung
NCI-H322M lung = system: NCI-H322M lung
HOP-62 NSCLC = system: HOP-62 NSCLC
NCI-H460 lung = system: NCI-H460 lung
HOP-92 NSCLC = system: HOP-92 NSCLC
NCI-H522 lung = system: NCI-H522 lung
A549/ATCC NSCLC = system: A549/ATCC NSCLC
786-0 renal = system: 786-0 renal
COLO 205 colon = system: COLO 205 colon

SMILES | growth (NCI-H23 lung) | growth (NCI-H226 lung) | growth (NCI-H322M lung) | growth (HOP-62 NSCLC) | growth (NCI-H460 lung) | growth (HOP-92 NSCLC) | growth (NCI-H522 lung) | growth (A549/ATCC NSCLC) | growth (786-0 renal) | growth (COLO 205 colon)
c1ccc2cc3nc4cc5ccccc5cc4nc3cc2c1 | 88.8% | 97.3% | 109% | 83.5% | 99.8% | 94.3% | 99% | 88.4% | 108% | 77.7%
O=C(/C=C/c1c(Cl)nc2sccn12)c1ccc(F)c(F)c1 | 67% | 73.2% | 93.1% | 79.8% | 79.5% | 50.6% | 66.5% | 80.3% | 84.7% | 93%
Cc1ccc(N(C(=O)CCc2c[nH]c3ccccc23)[C@H](C(=O)Nc2ccc(Cl)cc2)c2cccc([N+](=O)[O-])c2)cc1 | 92.8% | 74.9% | 79.1% | 68% | 98.2% | 75.9% | 64.2% | 73.8% | 90.5% | 95%
Cc1c2c(c(C)c3c1oc1cc(O)ccc13)C(=O)N(CCN1CCCCC1)C2=O | 94.6% | 88.5% | 85.9% | 80% | 38.7% | 92.4% | 94.1% | 81.2% | 71.7% | 85.8%
CC(C)(C)n1cc(-c2ccnc(NCCCNS(=O)(=O)c3ccccc3)c2)c(-c2ccccc2)n1 | 76.9% | 82.5% | 88.9% | 90.7% | 78.9% | 24.5% | 74.6% | 63.5% | 56.4% | 57.4%
C(=N\Nc1ncc(-c2cc3cc4c(cc3o2)OCO4)s1)/c1ccco1 | 20.9% | 58.4% | 77.3% | 62.1% | 13.3% | 63.2% | 8.73% (active) | -10.1% (active) | 1.77% (active) | 6.46% (active)
Cn1c(-c2c(N)n(Cc3cccnc3)c3nc(C#N)c(C#N)nc23)nc2ccccc21 | 92.2% | 98.4% | 77% | 95.3% | 106% | 2.81% (active) | 76.4% | 94.6% | 91% | 117%
COc1ccc2c(c1)[nH]c(=O)c1c3cccnc3cn21 | 36.6% | 66.3% | 85.8% | 38.4% | 1.71% (active) | 73.5% | 12% | 13% | 25.7% | -45.4% (active)
CC(=O)OC[C@H]1OC(Sc2sc(C(=O)c3ccc(Br)cc3)c(N)c2-c2nc3ccccc3s2)[C@H](OC(C)=O)[C@@H](OC(C)=O)[C@@H]1OC(C)=O (stereo not given in full) | 23.8% | 28.1% | 83.5% | 63.8% | 44.3% | 81.7% | 63.8% | 71.5% | 62.7% | 85%
CS(=O)(=O)c1ccc(Nc2nc(N[C@H]3CCCC[C@H]3N)nc3cc[nH]c(=O)c23)cc1 | -5.38% (active) | -4.65% (active) | 24.1% | 21.1% | 12.4% | -8.34% (active) | -37% (active) | 33.6% | 22.5% | -3.93% (active)
N/C(=N/N=C/c1ccccc1)N/N=C\c1ccccc1 | 66.6% | 81% | 85.2% | 76.5% | 39.8% | 57.1% | 56.8% | 59% | 56.2% | 67.7%
COc1ccc(C2CC(c3cccc(OC)c3)=NN2C(=O)c2cc(OC)c(OC)c(OC)c2)cc1 (stereo not given) | 30.6% | 79.9% | 45.1% | 39.9% | 11.4% | 35.9% | 2.3% (active) | 32.5% | 21.6% | -1.64% (active)
COc1cc(/C=C/C(=O)c2c(C)nc3ccccc3c2/C=C/c2ccc(C)cc2)cc(OC)c1OC | 24.4% | 28.9% | 57.5% | 28.7% | -22.1% (active) | 69.7% | 24.1% | 73.1% | 28.4% | 46.2%
CCC1(C2CCCC2)NC(=O)NC1=O (stereo not given) | 93.5% | 101% | 106% | 115% | 102% | 78.1% | 103% | 104% | 94.1% | 108%
CCn1c(C)nc2cc(C(N)=O)ccc21 | 94.3% | 89.9% | 86.8% | 89.3% | 101% | 90.7% | 90.7% | 104% | 96.3% | 120%
COC(=O)[C@]12CC[C@@H](C)[C@H](C)[C@@H]1C1=CC[C@@H]3[C@@]4(C)C(C=O)=C[C@@](C)(COC(C)=O)C4=CC[C@@]3(C)[C@]1(C)CC2 | 7.56% (active) | 11.2% | 24.8% | -7.82% (active) | -29.1% (active) | -9.34% (active) | -30.5% (active) | 5.26% (active) | -33.7% (active) | -66.5% (active)
CC1=CN2C(=O)C3C4=C(CCCC4)SC3N=C2CN1c1c(C)cccc1C (stereo not given) | 91.1% | 71% | 109% | 82.5% | 76.6% | 55.2% | 77.4% | 82.4% | 75.9% | 110%
COc1ccc2c(c1)C(=O)/C(=C/c1cccc(OCC(=O)Nc3nc(C)c(C)s3)c1)O2 | -38.6% (active) | 71.8% | 122% | 94.8% | 158% | -74.8% (active) | -72.4% (active) | 46.8% | -17.2% (active) | -59.1% (active)
COc1cc(C2CC(c3ccc(Nc4ccnc5cc(Cl)ccc45)cc3)=NN2C=O)cc(OC)c1OC (stereo not given) | 89.2% | 102% | 107% | 84.4% | 57.2% | -3.68% (active) | 71.7% | 72.4% | 63.8% | 95.6%
Cc1c(C(=O)NC(Cc2ccccc2)C(O)C(=O)NCc2ccc(F)cc2)[nH]c2ccccc2c1=O (stereo not given) | 99.8% | 105% | 101% | 99.2% | 104% | 108% | 93.5% | 101% | 104% | 111%
CC(=O)N1C(=S)NC(=O)C1Cn1c(-c2ccccc2)nc2ccccc21 (stereo not given) | 95.2% | 93.6% | 96.8% | 92.1% | 105% | 97.5% | 86.9% | 102% | 102% | 108%
O=C(CSc1nccc(Nc2ccc(S(=O)(=O)Nc3nccs3)cc2)n1)c1ccc(F)cc1 | 97.6% | 102% | 106% | 106% | 106% | 106% | 88.6% | 104% | 103% | 108%
c1ccc2c(c1)nc(CN1CCOCC1)n1cc(N3CCCC3)nc21 | 94% | 93.6% | 103% | 87.5% | 117% | -2.06% (active) | 106% | 87.5% | 91.8% | 103%
Cc1nc2ccccc2c(/C=C/c2ccc(Cl)cc2)c1C(=O)/C=C/c1ccc(F)cc1 | 17.3% | -8.4% (active) | 51.8% | 3.74% (active) | -66.9% (active) | 66.3% | 1.17% (active) | 74.6% | -24.7% (active) | 13.9%
CC1(c2ccccc2)NC(=O)N(NC(=O)CSc2nc(-c3cccs3)nc3ccccc23)C1=O (stereo not given) | 89.7% | 91.1% | 98% | 88.7% | 107% | 77.4% | 82.3% | 79.1% | 94.1% | 124%
Clc1ccc(-c2c3ccc(=[N+]4CCCCC4)cc-3oc3cc(N4CCCCC4)ccc23)cc1 | -85.2% (active) | -87.6% (active) | -88.4% (active) | -89% (active) | -76.2% (active) | -70.1% (active) | -87.7% (active) | -67.4% (active) | -96.5% (active) | -71.1% (active)
c1c[nH]c(CNC2CCCCC2)c1 | 97.7% | 102% | 104% | 103% | 105% | 72.9% | 109% | 103% | 112% | 115%

— PubChem BioAssay (NCI)
